Source: paper PMC4336329 (PLoS ONE, 2015)
Among all 310,000 compounds or so, about 14,000 (4.5%) showed an effect of 50% or more. The effect is printed as a negative number. What follows is part of a selection rich in strong results, with near analogues and random picks from the rest.

Each compound was assayed against human ether-à-go-go-related gene (hERG) potassium channel (human, UniProt Q12809) (assay: primary screen, population patch clamp on CHO cells stably expressing hERG; higher = less effect of the substance).
human ether-à-go-go-related gene (hERG) potassium channel, sequence (Q12809 whole entry, looked up): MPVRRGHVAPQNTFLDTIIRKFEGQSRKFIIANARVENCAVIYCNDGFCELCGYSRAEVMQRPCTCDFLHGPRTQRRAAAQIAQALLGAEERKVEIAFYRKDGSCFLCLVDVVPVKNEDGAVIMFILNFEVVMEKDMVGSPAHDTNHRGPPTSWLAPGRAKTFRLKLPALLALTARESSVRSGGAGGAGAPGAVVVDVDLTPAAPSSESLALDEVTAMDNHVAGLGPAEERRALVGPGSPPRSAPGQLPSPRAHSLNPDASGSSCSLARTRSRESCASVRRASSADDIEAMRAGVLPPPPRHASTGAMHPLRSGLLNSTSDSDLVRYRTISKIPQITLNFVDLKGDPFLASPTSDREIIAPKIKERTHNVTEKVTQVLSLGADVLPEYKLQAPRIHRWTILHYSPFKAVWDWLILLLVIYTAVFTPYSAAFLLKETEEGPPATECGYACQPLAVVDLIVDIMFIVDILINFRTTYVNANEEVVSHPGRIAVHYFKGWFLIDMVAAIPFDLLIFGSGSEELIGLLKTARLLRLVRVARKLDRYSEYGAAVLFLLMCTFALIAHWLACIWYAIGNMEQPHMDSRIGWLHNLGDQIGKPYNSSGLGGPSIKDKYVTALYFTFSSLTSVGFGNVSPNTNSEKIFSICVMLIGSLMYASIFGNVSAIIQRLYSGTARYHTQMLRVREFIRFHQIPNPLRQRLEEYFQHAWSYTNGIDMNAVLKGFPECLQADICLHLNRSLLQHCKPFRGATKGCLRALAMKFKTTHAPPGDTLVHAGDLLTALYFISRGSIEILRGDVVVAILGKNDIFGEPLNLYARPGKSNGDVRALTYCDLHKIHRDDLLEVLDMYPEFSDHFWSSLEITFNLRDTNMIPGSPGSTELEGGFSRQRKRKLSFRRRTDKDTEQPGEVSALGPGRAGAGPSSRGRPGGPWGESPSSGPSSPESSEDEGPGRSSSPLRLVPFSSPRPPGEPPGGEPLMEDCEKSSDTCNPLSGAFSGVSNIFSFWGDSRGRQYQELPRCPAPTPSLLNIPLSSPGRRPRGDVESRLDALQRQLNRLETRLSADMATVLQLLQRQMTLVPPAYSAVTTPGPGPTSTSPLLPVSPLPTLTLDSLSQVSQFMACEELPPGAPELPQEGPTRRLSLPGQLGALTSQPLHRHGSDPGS
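Also: peak tail current of the secondary pulse compared with the same well before compound.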

Question: With `CCC(=O)NCc1ccc(-c2nc3ncccc3o2)cc1` as the compound, how does the “hERG current change (%, negative = inhibition) at 10uM” value read?
Answer: 13%

Question: For `COc1cccc(C(=O)N2CCN=C2SCc2cccnc2)c1OC`, which “hERG current change (%, negative = inhibition) at 10uM” value is on record?
Answer: 4.44%

Question: For `COC(=O)/C(=C\Nc1ccccc1N)c1ncc(C(F)(F)F)cc1Cl`, which “hERG current change (%, negative = inhibition) at 10uM” value is on record?
Answer: 3.74%

Question: Which “hERG current change (%, negative = inhibition) at 10uM” value does the source give for `COc1ccc(CN2CCC(n3nccc3NC(=O)CCOc3ccccc3)CC2)cc1C` here?
Answer: -68.7%

Question: How did the “hERG current change (%, negative = inhibition) at 10uM” value turn out when `C/C(=N\NC(=O)c1cccc(S(=O)(=O)N2CCCC2)c1)c1ccco1` was run?
Answer: 14.1%

Question: For `NNC(=O)c1ccc(Cn2cccn2)o1`, which “hERG current change (%, negative = inhibition) at 10uM” value is on record?
Answer: 5.58%

Question: For `C=CCC(=O)OCCCCCCOc1ccc(C(=O)O)cc1`, which “hERG current change (%, negative = inhibition) at 10uM” value is on record?
Answer: -3.87%

Question: Which “hERG current change (%, negative = inhibition) at 10uM” value does the source give for `O=C1CC(C(=O)N2CCc3ccccc32)CN1c1ccc(F)cc1` (stereo not drawn) here?
Answer: -55.3%

Question: `CCC(C(=O)Nc1ccccn1)c1ccccc1` (stereo not drawn) was tested. Which “hERG current change (%, negative = inhibition) at 10uM” value did it give?
Answer: 1.4%

Question: How did the “hERG current change (%, negative = inhibition) at 10uM” value turn out when `Nc1nc2ccccc2n1CCOc1ccccc1Cl` was run?
Answer: -3.5%

Question: `O=C(c1ccccc1S(=O)(=O)NCC(O)COc1ccc([N+](=O)[O-])cc1)N1CCCCC1` (stereo not drawn) was tested. Which “hERG current change (%, negative = inhibition) at 10uM” value did it give?
Answer: -56.8%

Question: How did the “hERG current change (%, negative = inhibition) at 10uM” value turn out when `CCN1CCCC1CNC(=O)c1ccc2c(c1)NC(=O)/C(=C\c1ccc(C)cc1)S2` (stereo not drawn) was run?
Answer: -42.4%

Question: Which “hERG current change (%, negative = inhibition) at 10uM” value does the source give for `Cc1ccc(OCC(=O)Nc2ccc(CN3CCOCC3)cc2)cc1` here?
Answer: -9.4%

Question: How did the “hERG current change (%, negative = inhibition) at 10uM” value turn out when `CCOc1ccc(-c2cc(N)n(S(=O)(=O)c3ccc(OC)cc3)n2)cc1` was run?
Answer: 10.7%

Question: For `Cc1ccc(-c2c[n+](Cc3ccc(Cl)c(Cl)c3)c3n2CCC3)cc1.[Cl-]`, which “hERG current change (%, negative = inhibition) at 10uM” value is on record?
Answer: -68.9%

Question: With `Cc1sc2ncnc(SCC(=O)Nc3ccc(CN4CCCC4)cc3)c2c1C` as the compound, how does the “hERG current change (%, negative = inhibition) at 10uM” value read?
Answer: -72.6%

Question: For `COc1cccc(C(C(=O)NC2CCCC2)N(C(=O)c2ccco2)c2ccc(C(C)=O)cc2)c1OC` (stereo not drawn), which “hERG current change (%, negative = inhibition) at 10uM” value is on record?
Answer: -13.3%

Question: How did the “hERG current change (%, negative = inhibition) at 10uM” value turn out when `COc1ccc(CCn2c(=N)c(C(=O)NCC3CCCO3)cc3c(=O)n4ccccc4nc32)cc1` (stereo not drawn) was run?
Answer: -77.9%

Question: `Cc1cc(N2CCOCC2)nc2ccc(NC(=O)CCC(=O)N3CCN(c4ccc(F)cc4)CC3)cc12` was tested. Which “hERG current change (%, negative = inhibition) at 10uM” value did it give?
Answer: 21%

Question: `Cc1cccc2cc(CN(Cc3cccnc3)C(=O)c3cccs3)c3nnnn3c12` was tested. Which “hERG current change (%, negative = inhibition) at 10uM” value did it give?
Answer: 26.1%

Question: Which “hERG current change (%, negative = inhibition) at 10uM” value does the source give for `O=C(CSc1ccc(F)cc1)Nc1ccc(N2CCOCC2)c(Cl)c1` here?
Answer: -20.3%

Question: Which “hERG current change (%, negative = inhibition) at 10uM” value does the source give for `Cl.O=C(CCN1Cc2ccccc2C1)c1ccc2c(c1)OCCO2` here?
Answer: -8.74%

Question: With `COc1cc(OC)cc(C(=O)OCCCOC(=O)c2cc(OC)cc(OC)c2)c1` as the compound, how does the “hERG current change (%, negative = inhibition) at 10uM” value read?
Answer: 24.6%

Question: `CC(C)NCc1cccc([N+](=O)[O-])c1.O=C(O)C(=O)O` was tested. Which “hERG current change (%, negative = inhibition) at 10uM” value did it give?
Answer: 3.39%

Question: `COc1ccc(-c2nn(C)c(=O)c3ccccc23)cc1CNC(=O)NC1CCCCC1` was tested. Which “hERG current change (%, negative = inhibition) at 10uM” value did it give?
Answer: -26.5%

Question: For `COc1ccccc1NS(=O)(=O)c1cc2c(cc1C)NC(=O)CO2`, which “hERG current change (%, negative = inhibition) at 10uM” value is on record?
Answer: -7.43%

Question: How did the “hERG current change (%, negative = inhibition) at 10uM” value turn out when `CCOC(=O)c1c(-c2ccc(C)s2)csc1N` was run?
Answer: 7.8%

Question: `Cc1cc(C(=O)N2CCN(c3ncccn3)CC2)sc1-c1ccccc1` was tested. Which “hERG current change (%, negative = inhibition) at 10uM” value did it give?
Answer: -3.34%

Question: For `COCC1CCCN(C(=O)c2ccc3oc(Cc4ccc(Cl)cc4)nc3c2)C1` (stereo not drawn), which “hERG current change (%, negative = inhibition) at 10uM” value is on record?
Answer: -24.7%

Question: For `Cc1cc(C)c(OCCCNC2CCCC2)c(Br)c1.O=C(O)C(=O)O`, which “hERG current change (%, negative = inhibition) at 10uM” value is on record?
Answer: -34.5%

Question: With `COc1ccc(C(=S)N2CCOCC2)cc1OC(=O)c1cccc([N+](=O)[O-])c1` as the compound, how does the “hERG current change (%, negative = inhibition) at 10uM” value read?
Answer: -39.9%

Question: Which “hERG current change (%, negative = inhibition) at 10uM” value does the source give for `c1ccc(CNc2ncnc3sc4c(c23)CCCC4)nc1` here?
Answer: -27.4%

Question: For `O=c1c2c(-c3cccs3)csc2ncn1-c1ccccc1`, which “hERG current change (%, negative = inhibition) at 10uM” value is on record?
Answer: -28.3%

Question: `CCCCn1nnc(NC(=O)c2ccc(-c3cccc([N+](=O)[O-])c3)o2)n1` was tested. Which “hERG current change (%, negative = inhibition) at 10uM” value did it give?
Answer: -68.5%

Question: For `CCCCN(C)CCNC(=O)c1cc2c(-c3cccc(OC)c3)nn(C)c2s1`, which “hERG current change (%, negative = inhibition) at 10uM” value is on record?
Answer: -49.5%

Question: `O=C(c1ccc(CN2CCOCC2)cc1)N1CCN(Cc2ccccc2)CC1` was tested. Which “hERG current change (%, negative = inhibition) at 10uM” value did it give?
Answer: 15.4%

Question: `Cc1ccc(S(=O)(=O)N(C)CCCC(=O)Nc2ccncc2)cc1` was tested. Which “hERG current change (%, negative = inhibition) at 10uM” value did it give?
Answer: -63%

Question: For `CC(=O)N/C(=N/c1nc(C)cc(C)n1)Nc1ccc(C)cc1C`, which “hERG current change (%, negative = inhibition) at 10uM” value is on record?
Answer: -10.6%

Question: With `CN(c1ccccc1C(=O)Nc1cccc(Br)c1)S(=O)(=O)c1ccccc1` as the compound, how does the “hERG current change (%, negative = inhibition) at 10uM” value read?
Answer: -5.01%

Question: How did the “hERG current change (%, negative = inhibition) at 10uM” value turn out when `Cc1cccc(NC(=S)NC2CC3CCC(C2)N3Cc2ccco2)c1` (stereo not drawn) was run?
Answer: -43.5%

Question: How did the “hERG current change (%, negative = inhibition) at 10uM” value turn out when `COc1ccc(C(=O)C2CCCN(Cc3ccsc3)C2)cc1OC` (stereo not drawn) was run?
Answer: -73.8%

Question: Which “hERG current change (%, negative = inhibition) at 10uM” value does the source give for `COc1ccccc1C(=O)N1CCN(Cc2nc(CC3CC3)no2)CC1` here?
Answer: 9.93%

Question: How did the “hERG current change (%, negative = inhibition) at 10uM” value turn out when `O=C(CSc1nc2cc(Cl)c(Cl)cc2[nH]1)c1ccc2c(c1)OCO2` was run?
Answer: 7.8%

Question: `N#Cc1c(N)n(CCNC(=O)c2cccs2)c2nc3ccccc3nc12` was tested. Which “hERG current change (%, negative = inhibition) at 10uM” value did it give?
Answer: 10.4%

Question: How did the “hERG current change (%, negative = inhibition) at 10uM” value turn out when `Cc1cccc2cc3ccccc3nc12` was run?
Answer: 4.66%
